From PubChem BioAssay
Only some compounds are listed: those with a hit (about 13% of all), similar ones and a draw of the others.
USP28 inh = human USP28 deubiquitinase inhibition | Q96RU2 | purified USP28, Ub-rhodamine cleavage fluorescence, 30 min | inhibition, % at 25 µM | 47,000 tested, 3% active
USP30 inh = human USP30 deubiquitinase inhibition; Q70CQ3; purified USP30, Ub-rhodamine cleavage fluorescence; inhibition, % at 25 µM; 47,000 tested, 5.3% active; AID 1645860
Target sequence (Q70CQ3 whole entry, looked up): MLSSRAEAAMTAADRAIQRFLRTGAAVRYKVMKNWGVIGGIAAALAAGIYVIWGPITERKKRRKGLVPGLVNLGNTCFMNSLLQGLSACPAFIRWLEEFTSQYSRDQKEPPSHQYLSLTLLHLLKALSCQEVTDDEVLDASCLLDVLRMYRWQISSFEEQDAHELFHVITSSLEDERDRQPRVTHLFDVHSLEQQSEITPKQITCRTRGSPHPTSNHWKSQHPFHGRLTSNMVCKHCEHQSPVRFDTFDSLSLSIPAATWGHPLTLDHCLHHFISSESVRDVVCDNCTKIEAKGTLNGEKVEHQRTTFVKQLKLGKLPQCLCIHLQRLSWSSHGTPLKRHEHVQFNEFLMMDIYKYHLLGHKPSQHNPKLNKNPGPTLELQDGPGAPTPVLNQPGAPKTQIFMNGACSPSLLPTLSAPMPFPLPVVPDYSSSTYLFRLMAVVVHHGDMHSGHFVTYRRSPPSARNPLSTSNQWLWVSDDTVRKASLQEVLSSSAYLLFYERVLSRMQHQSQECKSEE
USP8 inh = human USP8 deubiquitinase inhibition; P40818; purified USP8, Ub-rhodamine cleavage fluorescence, 30 min; inhibition, % at 20 µM; 47,000 tested, 4.2% active; AID 1645853
USP17 inh = human USP17-like deubiquitinase inhibition | inhibition, % at 50 µM | 47,000 tested, 6.5% active | AID 1645855 | purified USP17, Ub-rhodamine cleavage fluorescence, 3 h | A8MUK1
* = called active by the depositor; i = inactive; . = not tested or not shown. Rule as the data show it: active = inhibition above about 30%; inactive = the rest.

SMILES | USP28 inh | USP30 inh | USP8 inh | USP17 inh
Cc1[nH]nc(NC(=O)C2COc3ccccc3O2)c1-c1ccccc1 (configuration not stated) | 53* | 25 | 47* | 39*
CCCCN1CCS(=O)(=O)c2c(Cl)c(F)nc(Oc3ccc(OC)cc3)c21 | 10 | 4 | 50* | 25
CCN1C[C@@]23CN(C(=O)NCCc4ccc(F)cc4)C[C@@H](C[C@@H]2S1(=O)=O)O3 | -8 | 5 | -18 | -8
COc1ccc(-c2nonc2NC(=O)Cc2ccccc2)cc1 | -26 | 19 | 9 | 11
O=C(COc1ccc(N2CC(C(=O)NCc3ccc4c(c3)OCO4)CC2=O)cc1)Nc1ccc(F)cc1 (configuration not stated) | 8 | 57* | 53* | 57*
COc1ccc(S(=O)(=O)Nc2ccc3nc(NC(C)=O)sc3c2)cc1OC | -4 | -9 | -2 | 0
Cc1ccc2cc3c(nc2c1)OC(=O)N(Cc1ccc(C)o1)C3 | -11 | -21 | 50* | 11
CC(C)NC(=O)N1CC(=O)N2CC[C@@H](CC(=O)N3CCOCC3)[C@@H](CCCOc3ccccc3C1)C2 | 72* | 100* | 5 | 75*
O=C(NCc1ccco1)c1ccc(Oc2cc(Cl)cc(Cl)c2)o1 | . | . | 10 | 37*
NS(=O)(=O)c1cccc(NC(=O)CNC(=O)/C=C/c2ccccc2)c1 | -5 | -9 | 0 | -28
O=C(COc1ccc(Cl)cc1Cl)Nc1noc2ccccc12 | 0 | -13 | 5 | 40*
Cc1ccc(S(=O)(=O)N2CCCCC2)cc1NC(=O)c1cc2c(s1)CCC2 | 6 | 15 | 11 | -2
Cc1nc(-c2noc3ccc(C(=O)Nc4cccnc4)cc23)cs1 | 0 | 72* | -172 | -20
Cc1[nH]ncc1CN1CCC2(CC1)CO[C@@H]([C@@]1(C)CC[C@H](O)C(C)(C)O1)C2 | 9 | 24 | 10 | 22
CN(C)C(=O)c1ccc(OC2CCN(C(=O)c3ccc(F)cc3)CC2)nc1 | 3 | -48 | 0 | 12
COc1ccc(NC(=O)C2c3ccccc3C(=O)N(C3CCCC3)C2c2cccs2)c(OC)c1 (configuration not stated) | 13 | 40* | 21 | 18
COC(=O)c1ccc(CNC(=O)c2ccc(Oc3ccccc3)cc2)cc1 | 15 | 13 | 34* | 12
COc1cccc(CC(=O)NC[C@H]2C[C@@]3(C)[C@@H](O)CCCC[C@H]3N2C(C)=O)c1 | -5 | 5 | 1 | -6
Cc1cc(NC(=O)CSc2nnc(-c3ccncc3)n2-c2ccccc2)n(-c2ccccc2)n1 | -11 | 8 | -6 | -8
Cc1cccc(NC(=O)CSCC(=O)Nc2cccc3ccccc23)c1 | -4 | -1 | 0 | 24
COc1ccc(CCNC(=O)CCCn2c(SCC(=O)NCc3ccco3)nc3ccccc3c2=O)cc1OC | 0 | 41* | -6 | 33*
CC1(C(=O)NC2CCCC2)Cn2c(cc3ccccc32)C(=O)N1C1CCCCC1 (configuration not stated) | -2 | 10 | 3 | 7
COc1ccc(OC)c(NC(=O)Cn2c(=O)n(CC3CCC(C(=O)NCCc4ccccc4)CC3)c(=O)c3ccccc32)c1 (configuration not stated) | 23 | 36* | 22 | 39*
CSc1nc(N)c2c(n1)N[C@H]1OC[C@H](O)[C@H](O)[C@H]1N2 | -69 | -319 | -26 | -122
O=C(Cc1nnc(-c2cnccn2)o1)Nc1ccc(Cl)cc1 | 23 | 38* | 20 | 10
SMILES | USP28 inh | USP30 inh | USP8 inh | USP17 inh
O=C(Nc1cc(S(=O)(=O)Nc2ccc(Cl)cc2)ccc1O)c1cc2c(s1)CCC2 | 5 | 20 | 99* | 14
Cn1c(CNS(=O)(=O)c2ccc(Cl)cc2)nnc1SCc1cccc(C(F)(F)F)c1 | 7 | -1 | -114 | -15
CN(c1ccc(Oc2ccc(C(F)(F)F)cn2)cc1)S(=O)(=O)c1ccccc1 | 17 | -4 | 73* | 38*
CSCC[C@H](NC(=O)c1ccc(NC(C)=O)cc1)c1nnc2ccccn12 | 3 | -1 | 0 | -2
COc1ccccc1NC(=O)CSc1nc2ccccc2n1S(=O)(=O)c1cc([N+](=O)[O-])ccc1C | 4 | -44 | -116 | -50
O=C(COc1ccccc1-c1nnc(-c2ccccc2)o1)NCc1ccco1 | -17 | -45 | 84* | 20
O=c1ccc(-c2noc(Cc3c(F)cccc3Cl)n2)c[nH]1 | 93* | 27 | 11 | 16
Cc1ccc(NC(=O)Cn2c(=O)n(CC(=O)NCCc3ccccc3)c(=O)c3sccc32)cc1C | 11 | 47* | 50* | 23
Cc1cccc(NC(=O)CCc2nnc3c(=O)n(-c4ccc(C)c(C)c4)ccn23)c1 | 6 | 17 | 36* | 5
O=C(OCc1ccc(F)cc1)c1ccc2ccccc2n1 | 78* | 3 | 5 | 1
CCOc1ccc(C(=O)Cn2c(=O)n(Cc3ccccc3)c(=O)c3cc(Cl)ccc32)cc1Cl | -13 | -16 | -4 | -4
CCCCOc1ccccc1C(=O)Oc1ccc(-n2cnnn2)cc1 | 29 | 17 | 19 | 11
O=C1Oc2nc3cc4c(cc3cc2CN1CCN1CCOCC1)OCCO4 | -51 | -144 | -85 | -67
COc1ccc(C)cc1NC(=O)c1cnc(N2CCCCC2)nc1C | -14 | -13 | -14 | -17
Cc1ccc(-c2[nH]c3[nH]c(=O)[nH]c(=O)c3c2C2C(=O)N(C)c3ccccc32)cc1 (configuration not stated) | -6 | -16 | -44 | 0
CC1(C(=O)NCc2ccc(F)cc2)Cn2nc(-c3ccco3)cc2C(=O)N1c1ccc2c(c1)OCCO2 (configuration not stated) | 35* | 5 | 61* | 37*
Cc1cccc2nc(-c3cccnc3)c(NC3CCCC3)n12 | 43* | 16 | 0 | 2
O=C(COc1ncnc2ccccc12)Nc1ccc(OCc2ccccc2)cc1 | . | . | 5 | 48*
CCc1nc(Nc2ccc3c(c2)SC2=NCCN23)c2oc3ccccc3c2n1 | 63* | 41* | 12 | 61*
COC(=O)c1cccc(Nc2c(-c3ccc(OC)cc3)nc3cnccn23)c1 | -42 | -122 | -42 | -53
COc1ccc(NC(=O)CSc2nc3ccccc3c3nc(C)nn23)cc1OC | 19 | 32* | 41* | 37*
CC(C)(C)C(=O)COC(=O)c1c2c(nc3ccccc13)CCCCC2 | 2 | 6 | 10 | 11
Clc1cccc(Nc2nc(N3CCCCC3)nc(N3CCCCC3)n2)c1 | 1 | 2 | 1 | -3
O=C(O)COc1cc(O)c2c(=O)c(-c3ccc4c(c3)OCCO4)coc2c1 | 5 | 8 | 29 | 12
CC(C)c1cccc(NC(=O)Cc2nnc(-c3cnccn3)o2)c1 | -9 | -20 | -25 | -17
CCc1nnc(NC(=O)c2nnn(-c3ccccc3Cl)c2C)s1 | 60* | 37* | -8 | 11
C/C=C/C=C/[C@@H]1Cc2cc(O)cc(O)c2O1 | 91* | 82* | 74* | 97*
Cc1ccc(/C=C/C(=O)Cc2ccccc2)cc1 | 18 | 30* | 23 | 41*
